Records with an inconclusive call do not appear. Activity calls are given as the source filed them. Unless noted, calls come from the whole dose curve; as a rule, active = well fitted curve in the direction sought with a large enough effect in the repeat runs; inconclusive = weak or mixed curves; inactive = flat fitted curve, though single readings scatter.
Experiments:
[1] = qHTS assay to test for compound auto fluorescence at 535 nm (green) in HEK293 cells (AID 720680)
[2] = qHTS assay to test for compound auto fluorescence at 460 nm (blue) in HEK293 cell free culture (AID 720681)
Procedure, shortened: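 Test compounds were pinned into cell-free culture medium (DMEM with 10% FBS) and fluorescence was read directly at Ex/Em 405/460 nm. Signals were expressed as fluorescence equivalents of triamterene, with DMSO vehicle as control.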

[3] = qHTS assay to test for compound auto fluorescence at 535 nm (green) in HEK293 cell free culture (AID 720682)
Procedure, shortened: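 No cells present: wells hold DMEM supplemented with 10% FBS, into which compound or vehicle is pinned. Green emission is then recorded (485 nm excitation, 535 nm emission) and scaled to fluorescein.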

[4] = qHTS assay to test for compound auto fluorescence at 590 nm (red) in HEK293 cell free culture (AID 720683)
Procedure, shortened: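 Tox21 10K library compounds were pinned into cell-free DMEM with 10% FBS and fluorescence was read at excitation 540 nm. Activity is expressed as Rose Bengal sodium equivalency.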

[5] = qHTS assay to test for compound auto fluorescence at 590 nm (red) in HepG2 cell free culture (AID 720684)
Procedure, shortened: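 Red fluorescence (540 nm excitation, 590 nm emission) was measured after compound transfer into cell-free MEM supplemented with 10% FBS. Values are equivalencies against Rose Bengal sodium.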

[6] = qHTS assay to test for compound auto fluorescence at 460 nm (blue) in HepG2 cell free culture (AID 720685)
Procedure, shortened: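 Compound (23 nL) or DMSO pinned into cell-free MEM with 10% FBS; blue fluorescence read at 405/460 nm excitation/emission, expressed as auto-fluorescence equivalency to triamterene.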

[7] = qHTS assay to test for compound auto fluorescence at 535 nm (green) in HepG2 cell free culture (AID 720686)
[8] = qHTS assay to test for compound auto fluorescence at 460 nm (blue) in HepG2 cells (AID 720687)
Procedure, shortened: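 Cells (2,000/well in MEM with 10% FBS) attached overnight at 37 C, then were exposed to compound or DMSO for 1 hr at 37 C, 5% CO2. Fluorescence read at Ex/Em 405/460 nm, expressed as triamterene-equivalent signal.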

[9] = target: Glucocorticoid receptor (Homo sapiens) (UniProt P04150); test: qHTS assay to identify small molecule antagonists of the glucocorticoid receptor (GR) signaling pathway (AID 720692; active = well fitted inhibition curve with a large enough effect in the signal ratio in the repeat runs, not every such curve was filed as active; the % refers to the signal ratio)
Procedure, shortened: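 HeLa GR-bla cells; cmpd + dex 5 nM final, 18 h 37 C; LiveBLAzer B/G FRET substrate 2 h RT; fluorescence intensity read. Antagonist mode, qHTS.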

[10] = target: Glucocorticoid receptor (Homo sapiens) (UniProt P04150); test: qHTS assay to identify small molecule agonists of the glucocorticoid receptor (GR) signaling pathway (AID 720691; active = well fitted activation curve with a large enough effect in the signal ratio in the repeat runs, not every such curve was filed as active; the % refers to the signal ratio)
Procedure, shortened: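 Fluorescence intensity from LiveBLAzer B/G FRET substrate (2 h, room temperature) reports beta-lactamase expression driven by the glucocorticoid response element in GR-bla HeLa cells after 18 h compound exposure at 37 C.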
% is set by controls: 0 for no effect and ±100 for the full control effect.

Glucocorticoid receptor (Homo sapiens), sequence (P04150 whole entry, looked up): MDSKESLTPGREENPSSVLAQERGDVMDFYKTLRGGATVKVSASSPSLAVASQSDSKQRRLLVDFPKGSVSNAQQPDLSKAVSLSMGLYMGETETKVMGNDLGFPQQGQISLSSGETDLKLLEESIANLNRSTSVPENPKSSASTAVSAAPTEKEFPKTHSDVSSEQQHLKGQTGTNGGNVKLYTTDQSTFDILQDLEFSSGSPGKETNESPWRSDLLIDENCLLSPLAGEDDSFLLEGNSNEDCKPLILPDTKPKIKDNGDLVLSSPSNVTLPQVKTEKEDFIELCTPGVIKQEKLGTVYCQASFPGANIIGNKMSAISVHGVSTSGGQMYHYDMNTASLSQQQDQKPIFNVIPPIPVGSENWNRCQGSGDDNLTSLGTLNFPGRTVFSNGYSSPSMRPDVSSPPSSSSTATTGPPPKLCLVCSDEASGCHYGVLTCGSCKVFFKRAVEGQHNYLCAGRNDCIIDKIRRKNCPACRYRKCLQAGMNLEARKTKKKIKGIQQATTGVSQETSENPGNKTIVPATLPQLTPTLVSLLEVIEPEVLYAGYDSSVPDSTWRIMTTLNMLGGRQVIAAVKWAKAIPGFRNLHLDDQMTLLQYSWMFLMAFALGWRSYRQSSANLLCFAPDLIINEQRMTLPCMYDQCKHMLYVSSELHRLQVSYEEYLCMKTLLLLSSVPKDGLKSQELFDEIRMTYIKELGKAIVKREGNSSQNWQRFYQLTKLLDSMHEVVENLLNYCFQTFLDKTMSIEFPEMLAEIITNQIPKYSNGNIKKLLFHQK

CCCOCCOCCOCCO
inactive: outcome [1] | outcome [2] | outcome [3] | outcome [4] | outcome [5] | outcome [6] | outcome [7] | outcome [8]

CC(C)COC(=O)CCCCC(=O)OCC(C)C
inactive: outcome [1] | outcome [2] | outcome [3] | outcome [4] | outcome [5] | outcome [6] | outcome [7] | outcome [8]

NS(=O)(=O)c1cc2c(cc1Cl)NC(C(Cl)Cl)NS2(=O)=O (stereo not drawn)
inactive: fluorescence, % of fluorescein [1] 0.0129% [at 18.6 µM] | fluorescence, % of fluorescent control [2] -0.0271% [at 18.6 µM] | activity change [3] -0.0213% [at 18.6 µM] | fluorescence, % of fluorescent control [4] 0.0566% [at 18.6 µM] | fluorescence, % of Rose Bengal [5] -0.224% [at 18.6 µM] | fluorescence, % of fluorescent control [6] -0.0397% [at 18.6 µM] | fluorescence, % of fluorescein control [7] -0.0047% [at 18.6 µM] | fluorescence, % of fluorescent control [8] -0.0034% [at 18.6 µM]

O=CN1CCOCC1
inactive: outcome [1] | outcome [2] | outcome [3] | outcome [4] | outcome [5] | outcome [6] | outcome [7] | outcome [8]

CCN(CCO)c1cccc(C)c1
inactive: outcome [1] | outcome [2] | outcome [3] | outcome [4] | outcome [5] | outcome [6] | outcome [7] | outcome [8]

COc1ccc(OC)c(NC(=O)CC(C)=O)c1
inactive: outcome [1] | outcome [2] | outcome [3] | outcome [4] | outcome [5] | outcome [6] | outcome [7] | outcome [8]

C=C(C)[C@@H]1CC[C@@H](C)C[C@@H]1O
inactive: outcome [1] | outcome [2] | outcome [3] | outcome [4] | outcome [5] | outcome [6] | outcome [7]

CCC(=O)OCCC(C)CCC=C(C)C (stereo not drawn)
inactive: outcome [1] | outcome [2] | outcome [3] | outcome [4] | outcome [5] | outcome [6] | outcome [7] | outcome [8]

Cc1nc2ccccc2c(=O)o1
inactive: outcome [1] | outcome [2] | outcome [3] | outcome [4] | outcome [5] | outcome [6] | outcome [7] | outcome [8]

CCN1CN(CC)CN(CC)C1
inactive: outcome [9]

C=C(C)C(=O)OC1CC(C)CC(C)(C)C1 (stereo not drawn)
inactive: outcome [1] | outcome [2] | outcome [3] | outcome [4] | outcome [5] | outcome [6] | outcome [7] | outcome [8] | Potency [10] | outcome [9]

C=CCOc1cc(Cl)ccc1C(=O)NCCN(CC)CC
inactive: outcome [1] | outcome [2] | outcome [3] | outcome [4] | outcome [5] | outcome [6] | outcome [7] | outcome [8] | Potency [10] | outcome [9]

CCC(=O)c1ccc(O)cc1
inactive: outcome [1] | outcome [2] | outcome [3] | outcome [4] | outcome [5] | outcome [6] | outcome [7] | outcome [8] | Potency [10] | outcome [9]

CCCCCC1CCCC(=O)O1 (stereo not drawn)
inactive: outcome [1] | outcome [2] | outcome [3] | outcome [4] | outcome [5] | outcome [6] | outcome [7] | outcome [8] | Potency [10] | outcome [9]

O=C1CC[C@H](C(=O)N2CCCCC2)N1
inactive: outcome [1] | outcome [2] | outcome [3] | outcome [4] | outcome [5] | outcome [6] | outcome [7] | outcome [8] | Potency [10] | outcome [9]

CCCCCCCCCCCCCC(=O)OC
inactive: outcome [1] | outcome [2] | outcome [3] | outcome [4] | outcome [5] | outcome [6] | outcome [7] | outcome [8] | Potency [10] | outcome [9]

Cc1ccc2c(c1)c1c3n2CCNC3CCC1 (stereo not drawn)
inactive: outcome [1] | outcome [2] | outcome [3] | outcome [4] | outcome [5] | outcome [6] | outcome [7] | outcome [8] | Potency [10] | outcome [9]

Cc1nc([N+](=O)[O-])cn1-c1ccc([N+](=O)[O-])cc1
inactive: outcome [1] | outcome [2] | outcome [3] | outcome [4] | outcome [5] | outcome [6] | outcome [7] | outcome [8] | Potency [10] | outcome [9]

Cc1ccccc1C
inactive: outcome [1] | outcome [2] | outcome [3] | outcome [4] | outcome [5] | outcome [6] | outcome [7] | Potency [10]

CN=C(NC#N)NCCSCc1csc(N=C(N)N)n1
inactive: outcome [1] | outcome [2] | outcome [3] | outcome [4] | outcome [5] | outcome [6] | outcome [7] | outcome [8] | Potency [10] | outcome [9]

C=C[C@@H](C)CCC=C(C)C
inactive: outcome [1] | outcome [2] | outcome [3] | outcome [4] | outcome [5] | outcome [6] | outcome [7] | Potency [10]

Cc1ccccc1OCC1CO1 (stereo not drawn)
inactive: outcome [1] | outcome [2] | outcome [3] | outcome [4] | outcome [5] | outcome [6] | outcome [7] | outcome [8] | Potency [10] | outcome [9]

CCN(CCC#N)c1ccccc1
inactive: outcome [1] | outcome [2] | outcome [3] | outcome [4] | outcome [5] | outcome [6] | outcome [7] | outcome [8] | Potency [10] | outcome [9]

CCCO
inactive: outcome [1] | outcome [2] | outcome [3] | outcome [4] | outcome [5] | outcome [6] | outcome [7] | outcome [8] | Potency [10] | outcome [9]
